Unmarked numbers belong to inactive results.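 The calls were made as follows: active = compounds whose dose series gives a full or clear partial fitted curve of increased nuclear translocation; inconclusive = weak partial curve or effect only at the top dose; inactive = no dose-dependent translocation response.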
Each compound was assayed against Glucocorticoid receptor (Homo sapiens) (UniProt P04150) (assay: GR-GFP Redistribution (AID 450)). Conditions: U2OS GR-GFP nuclear translocation, laser cytometry, 2 h.
Glucocorticoid receptor (Homo sapiens), sequence (P04150 whole entry, looked up): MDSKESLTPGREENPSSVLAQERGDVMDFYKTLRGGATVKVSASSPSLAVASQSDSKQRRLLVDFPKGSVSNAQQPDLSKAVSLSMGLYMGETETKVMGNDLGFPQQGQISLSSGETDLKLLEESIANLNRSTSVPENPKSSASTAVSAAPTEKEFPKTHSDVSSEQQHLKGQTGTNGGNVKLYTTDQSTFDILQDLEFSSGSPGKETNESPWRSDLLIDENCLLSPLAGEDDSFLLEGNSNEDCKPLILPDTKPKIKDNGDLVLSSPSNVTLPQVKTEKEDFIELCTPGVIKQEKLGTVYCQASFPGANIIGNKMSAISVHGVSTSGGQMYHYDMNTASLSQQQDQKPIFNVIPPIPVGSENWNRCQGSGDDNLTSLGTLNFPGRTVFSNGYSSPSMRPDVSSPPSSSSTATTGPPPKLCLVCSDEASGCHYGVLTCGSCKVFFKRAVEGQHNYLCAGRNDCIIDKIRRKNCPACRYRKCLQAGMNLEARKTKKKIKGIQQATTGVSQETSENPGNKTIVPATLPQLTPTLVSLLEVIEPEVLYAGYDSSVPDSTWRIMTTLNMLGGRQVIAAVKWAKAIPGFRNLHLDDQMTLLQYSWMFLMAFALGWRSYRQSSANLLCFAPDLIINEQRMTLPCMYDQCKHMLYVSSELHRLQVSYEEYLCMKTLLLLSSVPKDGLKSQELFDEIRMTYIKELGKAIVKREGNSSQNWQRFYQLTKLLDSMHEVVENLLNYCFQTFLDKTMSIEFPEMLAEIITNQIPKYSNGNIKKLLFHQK
Potency is read from the fitted curve at half-maximal effect.

Question: With `O=C(O)C[C@H](Cc1ccccc1Cl)C(=O)O` as the compound, how does the Potency read?
Answer: The Potency was over 46 µM.

Question: For `Cc1cc(Cl)nc(NC(=O)CSc2ccc(Cl)cc2)n1`, which Potency is on record?
Answer: Its Potency is over 46 µM.

Question: For `COc1ccc2c(=O)cc(-c3ccncc3)oc2c1OC`, which Potency is on record?
Answer: Its Potency is over 46 µM.

Question: For `Cc1cc(Nc2ccc(N=Nc3ccc(O)c4ncccc34)cc2)nc(C)n1`, which Potency is on record?
Answer: The Potency was over 46 µM.

Question: `c1ccc2c(CC3NCCN3)cccc2c1` was tested. Which Potency did it give?
Answer: The Potency was over 46 µM.

Question: How did the Potency turn out when `NC([N-]/N=C/c1ccccn1)=[S]=[Fe].O=S(=O)(O)O` was run?
Answer: The Potency was over 46 µM.

Question: How did the Potency turn out when `OCCCN=C1CCCCC1` was run?
Answer: Its Potency is over 46 µM.

Question: How did the Potency turn out when `CC(CC(=O)O)(CC(=O)O)c1ccccc1` was run?
Answer: Its Potency is over 46 µM.

Question: For `c1ccc2c[n+](CCCC[n+]3ccc4ccccc4c3)ccc2c1`, which Potency is on record?
Answer: The Potency was over 46 µM.

Question: For `CC1CCN(CC[S-])CC1.O.O.[Cl][Pt]`, which Potency is on record?
Answer: The Potency was over 46 µM.

Question: How did the Potency turn out when `CC(=O)O[C@H]1CC[C@@]2(C)C(=CC[C@@H]3[C@@H]4CC[C@H](c5cc(C(F)(F)F)n(C(C)=O)n5)[C@]4(C)CC[C@@H]32)C1` was run?
Answer: The Potency was over 46 µM.

Question: With `CC1(C)COCN1COC1CCCCC1` as the compound, how does the Potency read?
Answer: Its Potency is over 46 µM.

Question: For `CN(C)Cc1cc(O)c(O)c(CN(C)C)c1`, which Potency is on record?
Answer: Its Potency is over 46 µM.

Question: Which Potency does the source give for `Cn1c(=S)c2[nH]c(SCCCc3ccccc3)nc2n(C)c1=O` here?
Answer: The Potency was over 46 µM.

Question: With `Cc1noc(NC(=O)Nc2ccccc2F)c1C#N` as the compound, how does the Potency read?
Answer: Its Potency is over 46 µM.

Question: For `COc1cccc(Nc2ncc3ncc(=O)n(C4CC4)c3n2)c1`, which Potency is on record?
Answer: The Potency was over 9.22 µM.

Question: How did the Potency turn out when `Cc1nnc(S(=O)(=O)c2ccc(N=Nc3c(N)nc(N)nc3N)cc2)s1` was run?
Answer: The Potency was over 46 µM.

Question: With `Cc1cc(SCC(=O)c2ccccc2)nc2ccccc12` as the compound, how does the Potency read?
Answer: Its Potency is over 46 µM.

Question: Which Potency does the source give for `CC(CCC(=O)O)(c1ccc(O)cc1)c1ccc(O)cc1` here?
Answer: The Potency was over 46 µM.

Question: Which Potency does the source give for `C[C@]12CC[C@H]3c4ccc(O)cc4CC[C@@H]3[C@H]1CC[C@@H]2OC(=O)CCc1ccccc1` here?
Answer: The Potency was over 46 µM.

Question: For `C/C(=N/O)[C@@H]1C[C@H](CC(=O)O)C1(C)C`, which Potency is on record?
Answer: The Potency was over 46 µM.

Question: With `Nc1nc(N)c2[nH]c(CNc3ccc(C(=O)O)cc3)nc2n1` as the compound, how does the Potency read?
Answer: Its Potency is over 46 µM.

Question: With `Nc1nc(N)nc(CCCCc2nc(N)nc(N)n2)n1` as the compound, how does the Potency read?
Answer: The Potency was over 46 µM.

Question: `Cc1c(S(=O)(=O)O)ccc(N=Nc2c(O)c(C(=O)O)cc3ccccc23)c1Cl` was tested. Which Potency did it give?
Answer: Its Potency is over 46 µM.

Question: Which Potency does the source give for `NC(=O)NCCS[C@H]1CCCC[C@@H]1O` here?
Answer: Its Potency is over 46 µM.

Question: With `c1ccc2cc(NCNc3ccc4ccccc4c3)ccc2c1` as the compound, how does the Potency read?
Answer: Its Potency is over 46 µM.

Question: How did the Potency turn out when `OC[C@@H]1O[C@@H](N2CCN([C@@H]3O[C@@H](CO)[C@@H](O)[C@H](O)[C@H]3O)CC2)[C@@H](O)[C@H](O)[C@H]1O` was run?
Answer: Its Potency is over 46 µM.

Question: How did the Potency turn out when `COc1cc(O)c2c(O)c3c(c4c2c1[C@@]1(C4)C(C)=CCCC1(C)C)[C@H](O)[C@@]1(O)CC(=O)C(C(N)=O)=C(O)[C@]1(O)C3=O` was run?
Answer: The Potency was over 46 µM.

Question: Which Potency does the source give for `CC1=NN(c2ccccc2)C(=O)[C@@H]1N=Nc1ccc(S(N)(=O)=O)cc1` here?
Answer: The Potency was over 46 µM.

Question: For `O=C1Oc2ccccc2C(=O)/C1=C\N1C(=O)N/C(=C\c2ccccc2O)C1=O`, which Potency is on record?
Answer: Its Potency is over 46 µM.

Question: Which Potency does the source give for `Cc1ccc(N=Nc2c(O)c3ccccc3[nH]c2=O)c(S(=O)(=O)N(C)C)c1` here?
Answer: Its Potency is over 46 µM.

Question: For `CCCCNN`, which Potency is on record?
Answer: Its Potency is over 46 µM.

Question: Which Potency does the source give for `COc1cccc2c1C(=N)c1c(O)c3c(c(O)c1C2=O)C[C@](O)(C(C)=O)C[C@@H]3O[C@H]1C[C@H](N)[C@@H](O)[C@H](C)O1` here?
Answer: The Potency was over 46 µM.

Question: `CN(C)CCCN1c2ccc3ccccc3c2Sc2cccc(Cl)c21` was tested. Which Potency did it give?
Answer: The Potency was over 46 µM.

Question: Which Potency does the source give for `N=C1C=CC(=C(c2ccc(N)cc2)c2ccc(N)cc2)C=C1` here?
Answer: Its Potency is over 46 µM.

Question: `O=C(O)Cn1ccnc1[N+](=O)[O-]` was tested. Which Potency did it give?
Answer: Its Potency is over 46 µM.

Question: How did the Potency turn out when `C[C@@H]1CCCN(C[C@@H](O)CN2CCCc3ccccc32)C1` was run?
Answer: The Potency was over 46 µM.

Question: Which Potency does the source give for `NCCSCCC(=O)O` here?
Answer: Its Potency is over 46 µM.

Question: `O=C(c1ccc([N+](=O)[O-])cc1)[C@@H](Br)[C@@H](Br)c1ccnc2ccccc12` was tested. Which Potency did it give?
Answer: Its Potency is over 46 µM.

Question: Which Potency does the source give for `COc1ccc2c(c1)N(CC[C@H]1CCCCN1C)c1ccccc1S2` here?
Answer: Its Potency is over 46 µM.

Reference: PubChem BioAssay (NCATS)
